PubChem BioAssay (NCI)
Compounds without any hit were thinned out: in the full panel of roughly 79,000, 15% have a hit. Cut-off read from the data, not from the text of the source: active = growth inhibition above about 70%; inactive = the rest.

Columns and labels:
[1] = NCI Yeast Anticancer Drug Screen. Data for the rad50 strain (AID 155);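 note: 0% = growth of vehicle-only cultures of the same strain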; details: S. cerevisiae rad50 strain growth inhibition; at 50.0 µM; stronger effect = higher value
Outline: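 Cells are treated with compound, grown, and their growth is then scored against vehicle-only cultures of the same repair-deficient yeast strain.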

[2] = NCI Yeast Anticancer Drug Screen. Data for the mec2-1 strain (AID 157); details: S. cerevisiae mec2-1 strain, at 50.0 µM, stronger effect = higher value
Outline: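 Vehicle-treated cultures served as reference for growth inhibition of compound-exposed mec2-1 yeast.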

[3] = NCI Yeast Anticancer Drug Screen. Data for the sgs1 mgt1 strain (AID 161);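 note: 0% = growth of cultures given vehicle only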; details: S. cerevisiae sgs1 mgt1 strain, at 50.0 µM, stronger effect = higher value
Outline: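 Genetically altered yeast, compound exposure, growth inhibition relative to vehicle.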

[4] = NCI Yeast Anticancer Drug Screen. Data for the cln2 rad14 strain (AID 165);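 note: 0% = growth equal to vehicle treated cultures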; details: S. cerevisiae cln2 rad14 strain, at 50.0 µM, stronger effect = higher value
Outline: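 Each compound was tested on cln2 rad14 yeast. Inhibition of growth was calculated against vehicle-exposed controls.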

[5] = NCI Yeast Anticancer Drug Screen. Data for the bub3 strain (AID 167); details: S. cerevisiae bub3 mutant strain, at 50.0 µM, stronger effect = higher value
Outline: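 Part of a panel of yeast mutants defective in DNA damage repair or cell cycle regulation. Each strain is grown with compound, and inhibition is calculated relative to solvent-treated cultures.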

[6] = NCI Yeast Anticancer Drug Screen. Data for the mlh1 rad18 strain (AID 175); details: S. cerevisiae mlh1 rad18 strain growth inhibition; at 50.0 µM; stronger effect = higher value
Outline: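 Vehicle-treated cultures served as the reference for growth inhibition in a yeast strain carrying DNA damage repair alterations exposed to each compound.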

Measured: growth inhibition

OCC(O)C(O)C(O)c1nn(-c2ccccc2)c2nc3ccccc3nc12 (configuration not stated)
inactive: [1] 3.6% | [2] 1.3% | [3] 3.4% | [4] 7.15% | [5] 11.3% | [6] 17.2%

COc1cc(C(=O)O)c([N+](=O)[O-])c(OC)c1OC
inactive: [1] -12.3% | [2] -6.35% | [3] -18.1% | [4] -11.2% | [5] -29.9% | [6] -7.5%

COc1ccc(Cl)cc1NC(=O)Nc1ccc(SC)cc1
inactive: [1] 24.1% | [2] 50.6% | [3] 56.5% | [4] 20.8% | [5] 33% | [6] 35.5%

CC(C)N(C(=O)C12C3C4C1(I)C1C2C3(I)C41C(=O)N(C(C)C)C(C)C)C(C)C (configuration not stated)
inactive: [1] -9.55% | [2] 23.1% | [3] 25.9% | [4] 18.6% | [5] -0.25% | [6] -12.2%

Nc1cccc2sccc12
inactive: [1] 4.25% | [2] 5.15% | [3] -3.85% | [4] -4.1% | [5] 11.9% | [6] -3.35%

Cc1nc(-c2ccccc2)ncc1C(O)CN1CCOCC1 (configuration not stated)
inactive: [1] 12.8% | [2] 11.2% | [3] 17.4% | [4] 13.7% | [5] -23% | [6] 6.95%

Nn1c(C23CC4CC(CC(C4)C2)C3)n[nH]c1=S
inactive: [1] 4.35% | [2] 5.65% | [3] 36.1% | [4] -6.85% | [5] 16.6% | [6] 28.1%

O=c1[nH]cc(COCC(O)CO)c(=O)[nH]1 (configuration not stated)
inactive: [1] -27% | [2] -10.7% | [3] -43.9% | [4] 3.95% | [5] -29.9% | [6] -23.7%

ON=C(c1ccccc1)c1ccccc1
inactive: [1] -0.15% | [2] -3.8% | [3] -2.05% | [4] -7.2% | [5] -1.95% | [6] -2.95%

O=CNC(Cc1cnc[nH]1)C(=O)O (configuration not stated)
inactive: [1] -14.4% | [2] -16.9% | [3] -48.1% | [4] -68.2% | [5] -25.5% | [6] -30.2%

CCSC(SCC)[C@H](NC(C)=O)[C@@H](O)[C@H](O)[C@H](O)CO
inactive: [1] -6.8% | [2] -12.2% | [3] -8.85% | [4] 0.1% | [5] 2.85% | [6] -12.3%

C/C=C/C=C/C(=O)OCC
inactive: [1] 31.8% | [2] -2.25% | [3] -16.4% | [4] -2.4% | [5] 15.2% | [6] 14.3%

CCCc1c(O)ccc(C)c1C
inactive: [1] 14.6% | [2] 2.5% | [3] 1.1% | [4] -36.2% | [5] -7.35% | [6] 32.4%

O=C1C(N=Nc2ccc([N+](=O)[O-])cc2)Sc2nc3ccccc3n21 (configuration not stated)
inactive: [1] 25.8% | [2] -39.9% | [3] 7.6% | [4] -14.5% | [5] -2.2% | [6] 12.2%

COC(=O)C1C2C=CC(C1C(=O)O)C1C(Br)=C(Br)C21 (configuration not stated)
inactive: [1] 20.4% | [2] 10.9% | [3] -8.05% | [4] -10.1% | [5] 1.9% | [6] -8.45%

NC(=S)NNC(=O)c1ccc([N+](=O)[O-])cc1
inactive: [1] 10.4% | [2] 18.9% | [3] -3.1% | [4] -17.9% | [5] 1.35% | [6] 36.9%

O=C(O)Cc1c(-c2ccc([N+](=O)[O-])cc2)c(=O)oc2cc(O)ccc12
inactive: [1] 28.4% | [2] 4.15% | [3] 9% | [4] 20.1% | [5] 41% | [6] 11.7%

O=C1NC(=O)C(CCBr)N1 (configuration not stated)
inactive: [1] -21.1% | [2] -6.85% | [3] -10.3% | [4] -3.8% | [5] -13.8% | [6] 5.7%

C#CCC(O)c1ccc(OC)c(OCc2ccccc2)c1 (configuration not stated)
inactive: [1] -6.05% | [2] -17.9% | [3] 18.6% | [4] 4.4% | [5] 4.45% | [6] -1.4%

CCOC(=O)CSc1nnc(N)s1
inactive: [1] 21% | [2] 6.55% | [3] -6.15% | [4] 3.15% | [5] -6.75% | [6] -1.5%

CCCCCCCC/C=C/CCCCCC1CCCC(C)N1 (configuration not stated)
inactive: [1] 26.9% | [2] -20.6% | [3] 2.3% | [4] 3.65% | [5] -11.2% | [6] -2.55%

CCCCOC(=O)Nc1ccccc1OCC
inactive: [1] 6.7% | [2] -19.8% | [3] -0.35% | [4] -48.4% | [5] -20.5% | [6] -11.2%

COc1ccc(C(=O)C(c2ccccc2)c2ccccc2)cc1
inactive: [1] 6.65% | [2] 1.95% | [3] -13.2% | [4] 4.35% | [5] 9.25% | [6] 6%

C1CSCCSCCCSC2CCCCC2SC1 (configuration not stated)
inactive: [1] 22.1% | [2] -0.3% | [3] -8.35% | [4] 17.4% | [5] 5% | [6] 2.15%

COc1cc(C(=O)N(C)N(C)C)cc(OC)c1OC
inactive: [1] 6.6% | [2] -9.6% | [3] 13.4% | [4] 10.9% | [5] -2.85% | [6] -5.6%

O=S(=O)(O)CCCO
inactive: [1] 0.4% | [2] -44.3% | [3] -14.7% | [4] -1.05% | [5] -0.45% | [6] -2.4%

CCCCSc1nc2c(=O)n(C)c(=O)n(C)c2n1C
inactive: [1] 2.1% | [2] 1.15% | [3] 10.8% | [4] -5.7% | [5] -12.7% | [6] 6.95%

COC(C(=O)[O][Ge]([CH3])([CH3])[CH3])c1ccccc1 (configuration not stated)
inactive: [1] 13.8% | [2] -17.8% | [3] -6.85% | [4] 31.4% | [5] -2.15% | [6] -9.25%

CCCC1CC(=O)NC1C(=O)O (configuration not stated)
inactive: [1] -8.75% | [2] -7.85% | [3] -6.85% | [4] -21.9% | [5] -5.25% | [6] -24.4%

COc1ccc(C(c2c(O)c3ccccc3n(C)c2=O)c2c(O)c3ccccc3n(C)c2=O)cc1
inactive: [1] -39% | [2] -19.3% | [3] -25.9% | [4] -33.5% | [5] 1.1% | [6] -35.1%

CCC(S)(C(N)=O)c1ccccc1 (configuration not stated)
inactive: [1] 3% | [2] -10.4% | [3] -7.55% | [4] -26.8% | [5] -4.8% | [6] -18.2%

N#Cc1c(-c2ccc(Cl)cc2)cn2c1[nH]c(=O)c1cc(Br)ccc12
inactive: [1] 6.45% | [2] 0.95% | [3] -18.4% | [4] -12.6% | [5] -3.4% | [6] 14.4%

O=C(O)CC(Cc1ccccc1)C(=O)O (configuration not stated)
inactive: [1] 1% | [2] -3.45% | [3] -26.1% | [4] -17.8% | [5] -31.9% | [6] 2.05%

COC(=O)/C=C/C1C2C3(CCC(C)C12C)OCCS3 (configuration not stated)
inactive: [1] -23.4% | [2] -14.2% | [3] -4.45% | [4] -5.3% | [5] -6.95% | [6] -30.1%

O=C(O)COc1ccc(C2CCCCC2)cc1
inactive: [1] 5.1% | [2] 3.3% | [3] -7.65% | [4] 21.8% | [5] -4.9% | [6] -1.95%

CCOC(CNCc1ccncc1)OCC
inactive: [1] -19.8% | [2] -20.3% | [3] -26.8% | [4] 4.9% | [5] -31% | [6] -10.9%

CC(=O)OC1CC2CCCCC2CC1[N+](C)(C)C (configuration not stated)
inactive: [1] 2.25% | [2] 7.3% | [3] 13.8% | [4] -1.15% | [5] 3.3% | [6] -35.8%

C=C(C)Cn1cnc2c1c(=O)n(C)c(=O)n2C
inactive: [1] -0.15% | [2] -9.6% | [3] -14.4% | [4] -37.6% | [5] -14.1% | [6] -5.6%

CC12CCC(=O)C=C1CCC1C2CCC2(C)C(C(=O)Cn3c(=O)[nH]cc(F)c3=O)CCC12 (configuration not stated)
inactive: [1] 19.9% | [2] 1.85% | [3] 25.9% | [4] 8.85% | [5] 6.55% | [6] 11%

O=C1OC(C(O)CO)C(C(O)CO)OC1=O (configuration not stated)
inactive: [1] -9.3% | [2] -15.6% | [3] -39.5% | [4] -7.35% | [5] -12.3% | [6] 1.6%

O=C(NC12CC3CC(CC(C3)C1)C2)C(=O)c1c[nH]c2ccc(Br)cc12
inactive: [1] -21.9% | [2] -20.3% | [3] -14.1% | [4] -21.4% | [5] -2.95% | [6] -52.4%

CCOC(CNCCC(=O)OC)OCC
inactive: [1] -31.9% | [2] -59.2% | [3] -23.4% | [4] -8% | [5] -5.35% | [6] -29.1%
